# Activity calls are given as the source filed them. Unless noted, how the calls were made is not given here.
# Columns and labels:
# [1] = tested on: Wnt5a (protein binding on small-molecule microarray); assay: Wnt5a binders on small-molecule microarray, primary screen, biophysical, 635/667 nm fluorescence (AID 1142); conditions: 635 nm fluorescence, higher = more signal;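 further: fluorescence read at 667 nm with signal to noise per printed feature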
# [2] = cell viability in Huh7 cells, primary screen, cytotoxicity control for HCV replication inhibitor project, CellTiter-Glo luminescence, basal, 48 h (AID 1143); conditions: Huh7 HCV replicon, higher = more signal, called active from +8 up or from −8 down;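 further: Huh7 hepatoma cells carrying a hepatitis C replication reporter with no stimulus; test concentration not given here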
# [3] = P. aeruginosa biofilm formation inhibitors, primary screen, PAO1 strain, BacTiter-Glo luminescence, LB-PBS (AID 1144); conditions: 12 h, higher = more signal
# [4] = CREB reporter modulators without forskolin, primary screen, cell-based, PC12, CRE-LacZ reporter, unstimulated (AID 1145); conditions: no forskolin, luminescence, 4.5 h, higher = more signal, called active from +8 up or from −8 down
# [5] = CREB reporter modulators under forskolin, primary screen, cell-based, PC12, CRE-LacZ reporter, forskolin-stimulated (AID 1146); conditions: luminescence, 4.5 h, higher = more signal, called active from +8 up or from −8 down;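 further: PC12 cells with 6xCRE LacZ reporter stimulated by forskolin 10 µM; beta-galactosidase reporter signal reflecting CREB driven transcription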
# [6] = target: Streptavidin (Streptomyces avidinii) (UniProt P22629); assay: streptavidin binders on small-molecule microarray, primary screen, artefact control for SMM compound annotation, biophysical, 635/667 nm fluorescence (AID 1147); conditions: streptavidin binding, higher = more signal;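 further: signal reflects streptavidin binding to arrayed compounds as a control protein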
# Streptavidin (Streptomyces avidinii), sequence (P22629 whole entry, looked up): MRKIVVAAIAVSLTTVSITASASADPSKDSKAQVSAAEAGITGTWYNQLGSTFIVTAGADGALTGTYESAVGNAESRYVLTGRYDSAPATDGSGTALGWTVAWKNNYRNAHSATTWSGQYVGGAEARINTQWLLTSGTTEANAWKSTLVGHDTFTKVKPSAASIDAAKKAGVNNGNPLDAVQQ
# [7] = small-molecule binders of probe aInhba, primary screen, biochemical, small-molecule microarray, 635/667 nm fluorescence (AID 1148); conditions: higher = more signal;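 further: score merges 667nm spot fluorescence with signal-to-noise for antibody binding to printed compounds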
# [8] = target: Torsin-1A (Homo sapiens) (UniProt O14656); assay: torsin A binders from cell lysate, primary screen, small-molecule microarray, wild-type, 635/667 nm (AID 1149); conditions: COS7 hTOR1A-WT lysate, 635 nm fluorescence, higher = more signal
# Torsin-1A (Homo sapiens), sequence (O14656 whole entry, looked up): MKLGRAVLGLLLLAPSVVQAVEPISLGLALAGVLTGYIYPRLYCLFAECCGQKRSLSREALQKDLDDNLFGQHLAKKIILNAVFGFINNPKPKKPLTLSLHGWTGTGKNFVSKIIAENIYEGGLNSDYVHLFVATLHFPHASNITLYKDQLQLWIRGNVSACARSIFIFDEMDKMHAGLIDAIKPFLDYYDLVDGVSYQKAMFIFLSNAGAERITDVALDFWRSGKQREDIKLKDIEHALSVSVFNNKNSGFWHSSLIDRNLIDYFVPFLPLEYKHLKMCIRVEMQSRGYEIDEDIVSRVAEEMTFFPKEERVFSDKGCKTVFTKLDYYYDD
# [9] = target: Torsin-1A (Homo sapiens) (UniProt O14656); assay: small-molecule binders of mutant TOR1A in lysate, primary screen, cell lysate, small-molecule microarray, COS7 lysate, 635/667 nm fluorescence (AID 1150); conditions: COS7 hTOR1A mutant lysate, 635 nm fluorescence, higher = more signal;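 further: score pools 667 nm emission and signal to noise measuring lysate protein binding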
# [10] = tested on: Sonic hedgehog protein (Shh); assay: small-molecule binders of Shh protein, primary screen, biochemical, small-molecule microarray, 635/667 nm fluorescence (AID 1151); conditions: small-molecule microarray binding, 635 nm fluorescence; higher = more signal;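 further: Shh protein binding to compounds spotted on small-molecule microarray slides; score combines spot fluorescence intensity with signal-to-noise across triplicate slides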
SMILES,composite z-score [1],z-score [2],z-score [3],z-score [4],z-score [5],composite z-score [6],composite z-score [7],composite z-score [8],composite z-score [9],composite z-score [10]
COC(=O)[C@H](C)NC(=O)CCC1CC(OC(=O)NCc2cccc3ccccc23)CC2(CCCC(COC(=O)NCc3cccc(C(F)(F)F)c3)O2)O1 (stereo not given in full),0.166,-1.33 (inactive),-1.07 (inactive),-0.0755 (inactive),-0.213 (inactive),0.925,0.444,0.241,0.225,1.04
CON=C(C)CCC(=O)OC[C@H]1O[C@H](C#Cc2ccccc2)C=C[C@@H]1Oc1ccc(C)cc1,0.0488,-1.85 (inactive),-0.0775 (inactive),0.415 (inactive),1.24 (inactive),0.0457,-0.016,0.552,-0.0451,0.597
COc1ccc(COC(=O)NN=C2C[C@@H](O)[C@@H](O)[C@@H]3[C@@H]4C(=O)N(Cc5ccc6c(c5)OCO6)C(=O)[C@@H]4CC[C@H]23)cc1,-0.343,0.0813 (inactive),0.939 (inactive),0.96 (inactive),0.0695 (inactive),0.61,0.0018,-0.878,-0.647,-1.32
CCOC(=O)[C@H](CC(C)C)NC(=O)CCC1CC(OC(=O)NCc2ccc3c(c2)OCO3)CC2(CCCC(COC(=O)NCc3ccccc3)O2)O1 (stereo not given in full),-0.0368,-0.72 (inactive),0.0377 (inactive),-0.437 (inactive),-0.256 (inactive),0.324,0.0712,0.288,0.245,1.84
C[C@H]1CC[C@H]2C(=O)N[C@H](Cc3ccccc3)C(=O)N2[C@@H]1c1ccccc1,0.132,0.21 (inactive),0.108 (inactive),-0.072 (inactive),0.901 (inactive),0.119,-0.233,0.345,0.52,0.401
O=C1C[C@@H](O)[C@@H](O)[C@@H]2[C@@H]3C(=O)N(C4CCCCC4)C(=O)[C@@H]3CC[C@@H]12,0.0446,0.0366 (inactive),0.749 (inactive),-0.0223 (inactive),-0.393 (inactive),0.148,-0.145,-0.0977,0.311,0.684
CC(C)C(=O)N[C@H]1CCCN1C(=O)C=Cc1ccccc1,0.121,0.623 (inactive),0.186 (inactive),-0.255 (inactive),-0.135 (inactive),0.111,0.0173,0.445,0.231,0.769
COC(=O)CC=C[C@@H](C)[C@@H](C=NOC[C@@H](O)[C@H]1O[C@@H]2OC(C)(C)O[C@@H]2[C@H]1O)OC,0.183,0.559 (inactive),0.601 (inactive),-0.0545 (inactive),0.0127 (inactive),0.271,-0.149,-0.104,0.162,0.867
C=CC[C@@H]1C=C[C@H](ON=C(C)CCN2CCCCc3nc(C)c(C)cc32)[C@@H](CO)O1,0.291,-1.25 (inactive),0.701 (inactive),1.72 (inactive),0.578 (inactive),-0.208,-0.179,2.03,1.52,2.05
COc1ccc(COC(=O)NN=C2C[C@@H](O)[C@@H](O)[C@@H]3[C@@H]4C(=O)N(c5cccc(Oc6ccccc6)c5)C(=O)[C@@H]4CC[C@H]23)cc1,-0.142,-3.56 (inactive),0.111 (inactive),-0.293 (inactive),0.505 (inactive),0.993,-0.0375,-0.135,-0.144,-1.44
CCOC(=O)[C@H](CC(C)C)NC(=O)CCC1CC(OC(=O)NCc2ccc3c(c2)OCO3)CC2(CCCC(COC(=O)NCCOc3ccccc3)O2)O1 (stereo not given in full),0.278,-0.705 (inactive),-0.393 (inactive),0.293 (inactive),0.179 (inactive),0.282,-0.0719,0.314,0.387,1.87
Cc1ccc(S(=O)(=O)N[C@@H]2COC(=O)CC=C[C@@H](C)[C@H](NS(=O)(=O)c3ccc(C)cc3)COC(=O)[C@H](C)NC(=O)CC=C[C@H]2C)cc1,-0.0175,0.218 (inactive),-0.88 (inactive),-0.38 (inactive),-0.863 (inactive),-0.508,-0.121,-0.0787,0.0835,0.427
CCCCOC(OCCCC)C(O)CSc1ccc2ccccc2c1 (stereo not given),0.133,-0.657 (inactive),-0.315 (inactive),1.01 (inactive),0.257 (inactive),0.465,-0.282,0.453,-0.0078,0.789
COC(=O)[C@H](C)NC(=O)CCC1CC(OC(=O)NCCc2ccc(F)cc2)CC2(CCCC(COC(=O)NCC3CCCCC3)O2)O1 (stereo not given in full),0.374,-2.59 (inactive),0.0852 (inactive),0.819 (inactive),0.676 (inactive),0.915,-0.0963,-0.0051,0.348,0.886
CO[C@@H]1C=CCC(=O)N[C@@H](C)C(=O)OC[C@@H](OC)[C@H](C)C=CCC(=O)OC[C@H]1C,0.552,-0.0206 (inactive),0.457 (inactive),0.876 (inactive),-0.384 (inactive),-0.477,-0.157,2.58,2.21,2.06
COC(=O)[C@@H]1CC[C@H](C)[C@@H](c2ccc(Br)cc2)N1C[C@H](O)CN=[N+]=[N-],-0.106,-0.999 (inactive),-1.5 (inactive),-0.522 (inactive),-0.369 (inactive),0.127,-0.05,0.386,0.827,0.26
COC(=O)[C@H](C)NC(=O)CCC1CC(OC(=O)NCc2cccc3ccccc23)CC2(CCCC(COC(=O)NCCC(C)C)O2)O1 (stereo not given in full),0.0905,-0.842 (inactive),-0.386 (inactive),-0.522 (inactive),-0.135 (inactive),-0.224,-0.0695,0.181,0.205,0.683
CCCNC(=O)OC[C@H]1O[C@H](CCON=C2c3cc(OC)ccc3O[C@H](c3cccc(OC)c3)[C@H]2O)C=C[C@@H]1Oc1ccc(OC)cc1,0.298,-0.69 (inactive),0.298 (inactive),4.37 (inactive),0.469 (inactive),0.474,-0.0011,0.442,0.818,0.436
C=CC[C@@H]1C=C[C@H](ON=C[C@@H](NS(=O)(=O)c2ccc(C)cc2)[C@H](C)C=CCC(=O)OC)[C@@H](CO)O1,-0.116,0.182 (inactive),1.33 (inactive),0.848 (inactive),0.983 (inactive),-0.407,0.138,0.359,0.634,0.416
C=C(C)C(=O)OC[C@H]1CN2[C@@H](CC[C@@H](C)[C@@H]2c2ccc(Br)cc2)C(=O)O1,-0.219,0.411 (inactive),-0.694 (inactive),-0.654 (inactive),-0.777 (inactive),0.0906,-0.154,0.334,0.0188,0.0827
COC(=O)[C@H](Cc1ccccc1)NC(=O)[C@@H](C)CO,0.276,-2.36 (inactive),-1.61 (inactive),-0.0684 (inactive),0.563 (inactive),0.311,0.284,0.0847,0.0866,0.643
CO[C@H]1COC(=O)[C@H](C)COC(=O)[C@@H](OCc2ccccc2)C=C[C@@H]1C,-0.19,-0.108 (inactive),-0.462 (inactive),-0.745 (inactive),-0.786 (inactive),-0.316,-0.273,0.489,0.214,0.307
CCN1C(=O)[C@H]2[C@H]3[C@H](O)[C@H](O)CC(=NOC(C)CN4CCCc5nc(C)c(C)cc54)[C@@H]3CC[C@H]2C1=O (stereo not given in full),0.223,0.433 (inactive),1.17 (inactive),-0.882 (inactive),-0.271 (inactive),-0.0317,0.134,0.46,0.456,0.906
C[C@H]1CC[C@@H](C(=O)O)N[C@@H]1c1cccc(N2CCCC2=O)c1,0.0767,0.0659 (inactive),-0.43 (inactive),-0.437 (inactive),-1.1 (inactive),-0.0712,-0.134,0.203,0.286,0.189
C[C@@H]1CC[C@H]2C(=O)O[C@@H](CN=[N+]=[N-])CN2[C@H]1c1ccc(Br)cc1,-0.0229,-3.67 (inactive),-0.608 (inactive),3.37 (inactive),-0.833 (inactive),0.414,-0.179,0.48,0.581,0.888
CCOC(=O)[C@H](Cc1ccccc1)NC(=O)CCC1CC(OC(=O)NCc2cccc3ccccc23)CC2(CCCC(COC(=O)NCCc3ccccc3OC)O2)O1 (stereo not given in full),0.201,-0.534 (inactive),0.0213 (inactive),0.104 (inactive),-0.745 (inactive),0.486,-0.0552,0.265,0.0946,1.1
COCC#Cc1ccc([C@@H]2N[C@H](C(=O)O)CC[C@H]2C)cc1,-0.0223,-1.23 (inactive),-1.73 (inactive),-0.0755 (inactive),-1.56 (inactive),0.0402,-0.024,0.24,0.0923,0.742
O=C(NN=C1C[C@@H](O)[C@@H](O)[C@@H]2[C@@H]3C(=O)N(Cc4ccc5c(c4)OCO5)C(=O)[C@@H]3CC[C@@H]12)OCc1ccccc1,-0.0565,-3.46 (inactive),0.156 (inactive),1.06 (inactive),0.0698 (inactive),0.485,-0.183,0.234,-0.0136,-0.806
CCOC(=O)[C@H](CC(C)C)NC(=O)CCC1CC(OC(=O)NCCc2ccc(F)cc2)CC2(CCCC(COC(=O)NCCCN3CCCC3=O)O2)O1 (stereo not given in full),0.189,0.378 (inactive),-0.31 (inactive),0.109 (inactive),0.319 (inactive),0.484,-0.0195,1.66,0.1,0.894
